Bioassay records deposited in PubChem BioAssay by several laboratories.
Mtb BioA inh = BioA (M. tuberculosis) enzyme inhibition. AID 602481. 0.096% of 360,000 active. inhibition, % at 9.99 µM. purified M. tuberculosis BioA enzyme, plate reader; in the data active = inhibition above about 40%
Mtb UGM inh = inhibitors of M. tuberculosis UDP-galactopyranose mutase; P9WIQ1; AID 504406; 0.06% of 320,000 active; purified UGM, fluorescence polarization probe displacement; inhibition, % at 10 µM; in the data active = inhibition above about 10%, passing the limit was not always enough
Target sequence (P9WIQ1 whole entry, looked up): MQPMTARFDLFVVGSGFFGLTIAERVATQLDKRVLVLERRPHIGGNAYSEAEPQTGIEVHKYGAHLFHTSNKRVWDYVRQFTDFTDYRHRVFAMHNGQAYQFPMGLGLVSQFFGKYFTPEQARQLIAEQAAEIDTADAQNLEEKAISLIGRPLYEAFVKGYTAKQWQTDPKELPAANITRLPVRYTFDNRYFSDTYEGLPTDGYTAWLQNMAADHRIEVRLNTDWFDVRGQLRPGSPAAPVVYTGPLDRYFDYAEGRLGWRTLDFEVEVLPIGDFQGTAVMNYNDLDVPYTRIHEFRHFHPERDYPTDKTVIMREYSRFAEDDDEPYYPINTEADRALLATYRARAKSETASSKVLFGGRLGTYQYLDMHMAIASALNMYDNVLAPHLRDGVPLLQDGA
FadD28 binding = blocks FadD28 binding to the bisubstrate probe | fluorescence polarization | AID 588549 | inhibition, % at 12.5 µM | 0.22% of 360,000 active; in the data active = inhibition above about 8.5%, passing the limit was not always enough
RecA intein inh = inhibitors of M. tuberculosis RecA intein splicing. P9WHJ3. inhibition, % (no concentration beside the values). AID 2221. cell-free RecA intein splicing, fluorescence. 0.75% of 290,000 active; in the data active = inhibition above about 30%;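 also: 0% = vehicle wells and 100% = reference inhibitor control wells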
Rv3671c protease = Rv3671c (M. tuberculosis) protease inhibition. inhibition, % at 5.96 µM. AID 2606. P9WHR9. 0.048% of 320,000 active; in the data active = inhibition above about 38%;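 also: extracellular domain of Rv3671c used as enzyme; 0% = enzyme with DMSO and 100% = no enzyme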
TcdB inh = inhibitors of Clostridioides difficile toxin B glycohydrolase. P18177. TcdB glycohydrolase enzymatic assay, plate reader. inhibition, % at 9.99 µM. 0.24% of 350,000 active; in the data active = inhibition above about 10%
GFP chromo cs = counter-screen GFP chromophore formation inhibition | shares compounds with RecA intein inh | cell-free GFP chromophore formation, fluorescence | EC50, µM | 83% of 2,100 active | AID 434968; call rule not given here
Active calls of the source: *; / = no result shown. An excerpt weighted towards active compounds, which were near 0.9% of everything screened.

SMILES	Mtb BioA inh	Mtb UGM inh	FadD28 binding	RecA intein inh	Rv3671c protease	TcdB inh	GFP chromo cs
COC1=CC(=O)C(O)=C(CCCCCCC/C=C/CCCCCCCC2=C(O)C(=O)C=C(OC)C2=O)C1=O	2.4	-0.3	21.7*	75.8*	16.1	/	2.08*
CC1=NOC2(C1)N(C)c1ccccc1C2(C)C (stereo not given)	0.1	0.2	-3.5	2.5	2.2	/	/
O=C(N/N=C1\C/C(=N\NC(=O)c2ccncc2)c2ccccc21)c1ccncc1	3.1	0.3	2.8	94.6*	-42.4	-6.7	1.15*
O=C(Cc1cc(=O)[nH][nH]1)N/N=C/C=C/c1ccccc1	-1.4	0.8	-1.0	84.6*	1.2	/	18.3*
O=C(Cc1ccccc1Cl)NC1(O)C(=O)c2ccccc2C1=O	2.7	-1.6	-1.5	51.5*	-76.1	-2.2	12.3*
COc1ccc(C(=O)N/N=C\c2coc3ccc(Cl)cc3c2=O)cc1	-0.7	-3.0	-2.9	36.5*	-12.0	0.6	38*
CC(=O)c1[nH]c(C)c(C(=O)N2CCCC(Nc3ccc(C(C)C)cc3)C2)c1C (stereo not given)	0.3	/	1.1	-3.3	/	-2.3	/
C[C@H](CO)N1C[C@H](C)[C@H](CN(C)C(=O)Nc2ccc(C(F)(F)F)cc2)Oc2ccc(NC(=O)CCC(F)(F)F)cc2C1=O	0.1	/	/	/	/	1.1	/
O=C(C1CCC1)N1CC2(C1)[C@@H](c1ccccc1)[C@H](CO)N2C(=O)c1ccccn1	/	/	/	/	/	-1.4	/
CCc1cccc(NC(=O)CSCc2cc(=O)[nH][nH]2)c1	-0.8	1.7	0.5	81.4*	-9.1	/	11.6*
Fc1ccc(Nc2nc(NCc3ccco3)c3ccccc3n2)cc1	2.6	1.3	-14.3	48.8*	3.0	1.9	18.3*
Nc1ccc(O)c2ccccc12	/	3.7	/	88.5*	-31.4	/	11*
COC(=O)C[C@]1(C(=O)OC)CN(C#N)N(c2ccc(Cl)cc2)C12c1ccccc1-c1ccccc12	0.0	0.4	-6.2	73.7*	-0.6	1.2	4.65*
CCCCCCCCCCCC1=C(O)C(=O)C=C(O)C1=O	0.2	1.8	-1.2	/	1.1	/	/
COC(=O)c1ccccc1NC(=O)C(C)n1nc(C)c2c(C)n(-c3ccccc3)nc2c1=O (stereo not given)	6.2	-0.1	-1.7	97.3*	-6.0	-0.5	>38
O=C(NC1CC1)c1ccc(-c2ccc3nccn3c2)cc1	8.4	/	0.3	/	/	0.9	/
COc1ccc(S(=O)(=O)Nc2ccc3c(c2)C(=O)N([C@@H](C)CO)C[C@@H](C)[C@@H](CN(C)S(=O)(=O)c2c(C)noc2C)OCCCC[C@@H](C)O3)cc1	-0.4	/	/	/	/	0.3	/
Cn1c(SCC(=O)NCc2ccccc2)ncc(C(=O)Nc2ccccc2)c1=O	0.6	-2.5	-0.7	4.6	-13.3	2.4	/
CC1=NNC(=O)C1C(c1ccccc1)C(C#N)C#N (stereo not given)	1.6	0.5	-1.7	80.4*	0.9	/	16*
Cc1ccc(NC(=O)CSc2ncc(-c3ccccc3)n2C(=O)c2ccccc2)cc1	-0.5	0.8	-5.5	54.3*	-0.5	/	1.22*
Cc1cc2ncn(/N=C/c3ccc([N+](=O)[O-])s3)c2cc1C	/	-8.0	-2.3	5.7	6.6	/	/
c1ccc(Nc2nc(N3CCCC3)nc(N3CCCC3)n2)cc1	-3.6	1.6	-3.6	0.7	-0.3	0.3	/
O=C(N/N=C/c1coc2ccc(Cl)cc2c1=O)c1ccc(O)cc1	-0.1	3.0	-6.4	37.7*	/	0.7	31.6*
Fc1ccc(Nc2nc(Oc3ccccc3F)nc(N3CCCC3)n2)cc1	-0.6	0.4	-3.4	8.1	-11.0	/	11.8*
CC(=O)Nc1ccc(NC(=O)CSc2ncc(C(=O)Nc3ccccc3)c(=O)n2C)cc1	-1.3	-0.2	-2.9	31.4*	-11.2	0.9	0.115*
SMILES	Mtb BioA inh	Mtb UGM inh	FadD28 binding	RecA intein inh	Rv3671c protease	TcdB inh	GFP chromo cs
CCC(c1ccc(O)cc1)C(CC)c1ccc(O)cc1 (stereo not given)	-1.6	1.8	-8.1	/	-11.3	-0.5	/
CCCNC(=O)[C@@H]1[C@@H](CO)[C@@H]2Cn3c(ccc(-c4ccccc4F)c3=O)[C@@H]2N1C(=O)C1CCC1	/	/	/	/	/	-1.1	/
O=C(COc1ccccc1)Nc1ccc(N2CCCCC2)cc1	-3.1	0.6	-0.2	0.4	-4.6	0.2	/
O=C([O-])c1cc(-c2ccccc2)cc(-c2ccccc2)[n+]1Cc1ccccc1	/	0.7	/	3.5	-6.1	0.5	/
O=C(Cc1ccccc1F)NNC(=O)c1cccs1	0.5	-0.6	-0.9	/	2.7	-0.3	/
CO[C@H]1CN(C)C(=O)c2cccc(C#N)c2OCC[C@H]2CC[C@H](OC)[C@@H](CN(C)C(=O)[C@H]1C)O2	-1.3	/	/	/	/	/	/
